The target in experiment [1] is Retinoic acid receptor alpha (Homo sapiens) (UniProt P10276). Description: ATG_DR5_RAR_CIS: Attagene CIS-FACTORIAL HepG2 Assay for human Retinoic Acid Receptor Alpha (RARE), DR5 submotif (AID 2282934; active = hit-call score of the fitted dose curve at least 0.9, where 1 is the maximum; inactive = score below 0.9). As to conditions: HepG2 Attagene cis-factorial RARE DR5 reporter, mRNA; actives raise or lower the signal. Put shortly:
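HepG2 cells transiently transfected with multiplexed reporter units under cis (DR5 RARE) promoters, so endogenous transcription factor activity is measured. After 24 h compound exposure, reporter mRNA is quantified by RT-PCR with fluorescent labelling and capillary electrophoresis; bidirectional fitting versus DMSO.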

The target of experiment [2] is Bile acid receptor (Homo sapiens) (UniProt Q96RI1). Description: ATG_IR1_CIS: Attagene CIS-FACTORIAL HepG2 Assay for human Nuclear Receptor Subfamily 1 Group H Member 4 (NR1H4), IR1 submotif (AID 2282946; active = hit-call score of the fitted dose curve at least 0.9, where 1 is the maximum; inactive = score below 0.9). As to conditions: IR1 reporter transcription, actives raise or lower the signal. Put shortly:
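Readout: reporter transcript levels by RT-PCR with fluorescent capillary electrophoresis, from HepG2 cells transiently transfected with multiplexed cis-regulated reporters and dosed 24 h. Gain- or loss-of-signal fitted versus DMSO negative control.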

Experiment [3] in a line: ATG_PPRE_CIS: Attagene CIS-FACTORIAL HepG2 Assay for human Peroxisome Proliferator-activated Response Element (PPRE) (AID 2282958; active = hit-call score of the fitted dose curve at least 0.9, where 1 is the maximum; inactive = score below 0.9). As to conditions: HepG2 PPRE cis-element reporter, Attagene transcription factor profiling; actives raise or lower the signal. In short, it runs like this: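 Cells are first transfected transiently with the multiplexed reporter library, then dosed for 24 h. Total RNA is reverse-transcribed, amplified, fluorescently end-labeled and HpaI-cut before capillary electrophoresis; activity is fitted bidirectionally against DMSO controls.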

Experiment [4] is described as follows: ATG_M_19_TRANS: Attagene TRANS-FACTORIAL HepG2 Assay for M19 Transcription Factor (Internal Marker) (AID 2282974). As to conditions: HepG2 Attagene TRANS-FACTORIAL M19 internal marker reporter. Put shortly:
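Cells: human HepG2, transiently transfected with multiplexed reporter transcription units. Exposure: 24 h. Detection: RT-PCR of reporter mRNA with capillary electrophoresis. Analysis: gain-of-signal vs DMSO.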

Experiment [5] deals with Nuclear receptor subfamily 4 group A member 2 (Homo sapiens) (UniProt P43354). Description: ATG_NURR1_TRANS: Attagene TRANS-FACTORIAL HepG2 Assay for human Nuclear Receptor Related Protein 1 (NURR1) (AID 2282985). As to conditions: HepG2 Attagene TRANS reporter, mRNA readout. Put shortly: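 Chimeric NR-Gal4 proteins were expressed in human HepG2 cells bearing GAL4-UAS reporter units, and induced reporter mRNA was quantified 24 h post-dosing by RT-PCR and capillary electrophoresis.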
Chain of Nuclear receptor subfamily 4 group A member 2 (Homo sapiens) (P43354 whole entry, looked up, the tested form may be a part): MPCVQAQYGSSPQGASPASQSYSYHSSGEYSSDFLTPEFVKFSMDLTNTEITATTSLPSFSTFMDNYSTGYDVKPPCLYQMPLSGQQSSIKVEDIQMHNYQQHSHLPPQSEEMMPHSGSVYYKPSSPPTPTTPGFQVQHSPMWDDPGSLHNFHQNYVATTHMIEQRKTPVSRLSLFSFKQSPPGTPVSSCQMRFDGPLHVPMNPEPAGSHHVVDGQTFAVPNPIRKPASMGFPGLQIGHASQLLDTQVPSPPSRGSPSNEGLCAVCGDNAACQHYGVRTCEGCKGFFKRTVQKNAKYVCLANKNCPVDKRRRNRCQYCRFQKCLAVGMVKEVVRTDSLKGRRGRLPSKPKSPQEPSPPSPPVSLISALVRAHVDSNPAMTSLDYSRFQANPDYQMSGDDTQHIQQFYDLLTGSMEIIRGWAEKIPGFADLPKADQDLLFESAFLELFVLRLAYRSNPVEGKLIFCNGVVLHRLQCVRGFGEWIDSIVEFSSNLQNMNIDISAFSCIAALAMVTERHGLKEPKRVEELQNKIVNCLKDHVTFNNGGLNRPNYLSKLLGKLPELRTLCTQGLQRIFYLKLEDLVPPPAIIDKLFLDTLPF

Experiment [6] can be described thus: ATG_NF_kB_CIS: Attagene CIS-FACTORIAL HepG2 Assay for human Nuclear Factor Kappa B (NF-kB) (AID 2282991; active = hit-call score of the fitted dose curve at least 0.9, where 1 is the maximum; inactive = score below 0.9). As to conditions: HepG2 Attagene cis-factorial NF-kB reporter mRNA; actives raise or lower the signal. In short, it runs like this:
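Endogenous transcription factor activity in HepG2 was captured via cis-regulated reporter constructs; after 24 h dosing, reporter mRNA was reverse-transcribed, amplified, fluorescently labelled and sized by capillary electrophoresis, with activity fitted bidirectionally relative to DMSO.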

Experiment [7] concerns the target human Peroxisome Proliferator-activated Receptor alpha (PPARa), PPARA (gene 5465) (UniProt Q07869). The experiment is described as follows: ATG_PPARa_TRANS: Attagene TRANS-FACTORIAL HepG2 Assay for human Peroxisome Proliferator-activated Receptor alpha (PPARa) (AID 2283001).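 For AC50: potency for gain of reporter signal over DMSO so agonist or activator.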 In short, it runs like this: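 Exposure: 24 h, transiently transfected HepG2 cells. Endpoint: GAL4-UAS reporter mRNA, RT-PCR with capillary electrophoresis fluorescence. Baseline: DMSO; increases fitted.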

The target of experiment [8] is Nuclear receptor subfamily 1 group I member 2 (Homo sapiens) (UniProt O75469). The experiment is described as follows: ATG_PXR_TRANS: Attagene TRANS-FACTORIAL HepG2 Assay for human Pregnane X Receptor (PXR) (AID 2283008). Put shortly: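 Multiplexed TRANS reporter panel in HepG2; this component tracks PXR-Gal4-driven reporter mRNA after 24 h dosing, measured by RT-PCR with capillary electrophoresis fluorescence, fitted against DMSO.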
Chain of Nuclear receptor subfamily 1 group I member 2 (Homo sapiens) (O75469 whole entry, looked up, the tested form may be a part): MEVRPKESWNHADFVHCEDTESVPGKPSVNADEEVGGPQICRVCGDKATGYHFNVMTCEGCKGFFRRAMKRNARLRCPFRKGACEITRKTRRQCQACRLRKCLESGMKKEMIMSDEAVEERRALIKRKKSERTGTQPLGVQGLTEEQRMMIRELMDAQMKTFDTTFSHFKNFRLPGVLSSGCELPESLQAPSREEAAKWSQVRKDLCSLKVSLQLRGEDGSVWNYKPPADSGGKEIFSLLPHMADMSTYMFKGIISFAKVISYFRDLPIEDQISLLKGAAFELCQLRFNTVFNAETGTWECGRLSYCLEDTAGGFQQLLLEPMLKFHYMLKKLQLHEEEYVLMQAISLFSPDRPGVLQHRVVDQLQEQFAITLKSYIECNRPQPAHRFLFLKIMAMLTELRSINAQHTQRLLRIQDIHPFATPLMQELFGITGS

The target of experiment [9] is human Vitamin D Receptor (VDR), VDR (gene 7421) (UniProt P11473). The experiment is described as follows: ATG_VDR_TRANS: Attagene TRANS-FACTORIAL HepG2 Assay for human Vitamin D Receptor (VDR) (AID 2283022). Put shortly: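 RT-PCR/capillary electrophoresis read-out of reporter mRNA induction in transiently transfected HepG2; 24 h dosing; chimeric NR-Gal4 (TRANS format); gain-of-signal fit against DMSO baseline.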
Chain of human Vitamin D Receptor (VDR), VDR (gene 7421) (P11473 whole entry, looked up, the tested form may be a part): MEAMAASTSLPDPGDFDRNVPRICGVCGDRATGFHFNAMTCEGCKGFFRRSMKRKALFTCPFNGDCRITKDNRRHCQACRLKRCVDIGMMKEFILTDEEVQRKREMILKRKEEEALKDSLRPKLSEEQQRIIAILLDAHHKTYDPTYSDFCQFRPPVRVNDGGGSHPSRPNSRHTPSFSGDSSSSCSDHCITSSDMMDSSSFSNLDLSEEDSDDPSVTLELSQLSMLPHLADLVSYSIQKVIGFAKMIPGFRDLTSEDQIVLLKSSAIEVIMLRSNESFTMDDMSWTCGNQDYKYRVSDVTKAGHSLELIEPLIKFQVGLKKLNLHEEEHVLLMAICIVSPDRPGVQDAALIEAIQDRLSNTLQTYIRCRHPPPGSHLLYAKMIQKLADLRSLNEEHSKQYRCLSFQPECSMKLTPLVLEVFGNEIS

Experiment [10] in a line: TOX21_p53_BLA_p3_viability: Viability Assessment in the Tox21 HCT-116 p53 Agonism Beta-lactamase Assay, Phase 3 (AID 2283593).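 Note: cells exposed to compound for 16 h before reading.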 In short, it runs like this:
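HCT-116 cells (4000/well) rested 5 h at 37C, then got DMSO compounds by pin tool (217-fold dilution) for 16 h at 37C, 5% CO2. After the bla read, CellTiter-Glo was added and luminescence read at 30 min, room temperature.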

The target of experiment [11] is Glucocorticoid receptor (Homo sapiens) (UniProt P04150). The experiment is described as follows: ATG_GR_TRANS: Attagene TRANS-FACTORIAL HepG2 Assay for human Glucocorticoid Receptor (GR) (AID 2282978).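 Note: activators score as hits since higher reporter transcript over DMSO is fitted.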 As to conditions: HepG2 Attagene TRANS GR reporter, mRNA transcription. In short, it runs like this: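 In this trans-factorial format, exogenous NR-GAL4 chimeric proteins in transfected HepG2 cells regulate GAL4-UAS reporter transcription. After 24 h treatment, reporter mRNA induction relative to DMSO is read by RT-PCR and capillary electrophoresis.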
Chain of Glucocorticoid receptor (Homo sapiens) (P04150 whole entry, looked up, the tested form may be a part): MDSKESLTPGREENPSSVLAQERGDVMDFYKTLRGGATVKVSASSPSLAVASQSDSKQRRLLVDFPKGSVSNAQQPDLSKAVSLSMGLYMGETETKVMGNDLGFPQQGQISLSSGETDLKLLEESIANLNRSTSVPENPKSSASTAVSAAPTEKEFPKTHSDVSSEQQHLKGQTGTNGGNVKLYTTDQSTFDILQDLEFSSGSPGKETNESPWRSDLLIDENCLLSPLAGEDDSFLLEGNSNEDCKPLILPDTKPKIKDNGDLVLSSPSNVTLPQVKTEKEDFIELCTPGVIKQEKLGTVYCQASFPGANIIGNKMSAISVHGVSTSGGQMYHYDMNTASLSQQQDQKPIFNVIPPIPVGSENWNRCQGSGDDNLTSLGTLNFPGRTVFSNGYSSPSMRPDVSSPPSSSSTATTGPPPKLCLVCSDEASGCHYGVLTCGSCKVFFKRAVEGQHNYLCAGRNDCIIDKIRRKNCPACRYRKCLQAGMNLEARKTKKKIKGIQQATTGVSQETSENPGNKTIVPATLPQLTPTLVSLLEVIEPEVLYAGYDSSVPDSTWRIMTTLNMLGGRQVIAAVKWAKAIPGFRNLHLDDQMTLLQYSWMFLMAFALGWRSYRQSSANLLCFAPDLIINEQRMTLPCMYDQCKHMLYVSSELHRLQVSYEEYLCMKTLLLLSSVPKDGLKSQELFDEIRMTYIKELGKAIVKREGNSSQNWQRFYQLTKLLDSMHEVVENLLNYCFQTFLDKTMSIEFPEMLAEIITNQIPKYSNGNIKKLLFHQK

The target of experiment [12] is Oxysterols receptor LXR-alpha (Homo sapiens) (UniProt Q13133). Description: ATG_LXRa_TRANS: Attagene TRANS-FACTORIAL HepG2 Assay for human Liver X Receptor alpha (LXRa) (AID 2282980). As to conditions: HepG2 Attagene TRANS reporter, LXRa transactivation. In short, it runs like this:
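Read-out: reporter transcript levels by RT-PCR plus capillary electrophoresis, fluorescence intensity. Transiently transfected HepG2, exogenous NR-GAL4 chimera, GAL4-UAS reporters; 24 h compound exposure. Activity = increase over DMSO negative control.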

Experiment [13] concerns the target human RAR-related Orphan Receptor beta (RORb), RORB (gene 6096) (UniProt Q92753). The experiment is described as follows: ATG_RORb_TRANS: Attagene TRANS-FACTORIAL HepG2 Assay for human RAR-related Orphan Receptor beta (RORb) (AID 2283010). Put shortly:
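HepG2, transient MRTU transfection (GAL4-UAS reporters, exogenous NR-Gal4 chimeras); 24 h compound exposure; total RNA → RT-PCR → 6-FAM primer extension → HpaI digest → CE fluorescence. Positive direction vs DMSO baseline.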

Experiment [14] addresses human RAR-related Orphan Receptor gamma (RORg), RORC (gene 6097) (UniProt P51449). The experiment is described as follows: ATG_RORg_TRANS: Attagene TRANS-FACTORIAL HepG2 Assay for human RAR-related Orphan Receptor gamma (RORg) (AID 2283011).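 For AC50: potency for induction of reporter transcripts above DMSO so activators.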 Put shortly:
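Transient MRTU transfection of HepG2 (TRANS format, exogenous NR-Gal4 chimera). 24 h dosing. Total RNA → oligo(dT) RT → PCR → 6-FAM labelling → HpaI cut → CE. Gain vs DMSO.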

Experiment [15] in a line: ATG_XTT_Cytotoxicity: Cytotoxicity Assessment in the Attagene TRANS-FACTORIAL HepG2 Assay (AID 2283584). Put shortly:
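XTT readout of cell number in transfected HepG2 cells, 24 h post-dosing; DMSO serves as negative control and baseline, with activity taken as loss of viability signal.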

For experiment [16], the target named is Retinoic acid receptor RXR-alpha (Homo sapiens) (UniProt P19793). The experiment is described as follows: ATG_RXRa_TRANS: Attagene TRANS-FACTORIAL HepG2 Assay for human Retinoid X Receptor alpha (RXRa) (AID 2283012). Put shortly: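 Read-out: fluorescent reporter-transcript fragments quantified by capillary electrophoresis after RT-PCR. Transiently transfected HepG2 cells carrying GAL4-UAS reporters and NR-GAL4 chimeras were exposed to chemical for 24 h; activity scored as increase over DMSO.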

A short description of experiment [17]: CCTE_Harrill_HTTr_Viability_MCF7: CCTE's 6-hour Cell Viability Assessment for the High-Throughput Transcriptomics (HTTr) Platform, in MCF-7 cells cultured in DMEM + 10% fetal bovine serum, Harrill Lab (AID 2284010; active = hit-call score of the fitted dose curve at least 0.9, where 1 is the maximum; inactive = score below 0.9). Put shortly:
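PI exclusion, high-content imaging; 8-pt dilution series, 6 h exposure; bidirectional fit vs DMSO (neg. ctrl/baseline); gain of signal = loss of membrane integrity.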

A short description of experiment [18]: CCTE_Harrill_HTTr_Apoptosis_MCF7: CCTE's 6-hour Apoptosis Assessment for the High-Throughput Transcriptomics (HTTr) Platform, in MCF-7 cells cultured in DMEM + 10% fetal bovine serum, Harrill Lab (AID 2284011; active = hit-call score of the fitted dose curve at least 0.9, where 1 is the maximum; inactive = score below 0.9). Put shortly: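 Read-out: CellEvent Caspase 3/7 Green signal by high content imaging, gain-of-signal indicating apoptosis. MCF-7 cells, DMEM + 10% FBS, eight-point dilution series, 6 h exposure. Curves fitted bidirectionally relative to DMSO negative control.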

Experiment [19] addresses human Peroxisome Proliferator-activated Receptor delta (PPARd), PPARD (gene 5467) (UniProt Q03181). The experiment is described as follows: ATG_PPARd_TRANS: Attagene TRANS-FACTORIAL HepG2 Assay for human Peroxisome Proliferator-activated Receptor delta (PPARd) (AID 2283002). Put shortly:
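HepG2 cells transiently transfected with multiplexed GAL4-UAS reporter units and exogenous chimeric NR-Gal4 proteins; 24 h compound exposure. Reporter mRNA measured by RT-PCR, 6-FAM labelling, HpaI digestion and capillary electrophoresis; gain of signal versus DMSO.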

Experiment [20] addresses Nuclear receptor subfamily 1 group I member 3 (Homo sapiens) (UniProt Q14994). The experiment is described as follows: ATG_CAR_TRANS: Attagene TRANS-FACTORIAL HepG2 Assay for human Constitutive Androstane Receptor (CAR) (AID 2282969).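 Note: activators raise reporter mRNA above DMSO so AC50 marks induction.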 As to conditions: HepG2 Attagene TRANS-FACTORIAL CAR reporter. Put shortly:
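Steps: transient transfection of HepG2 with multiple GAL4-UAS reporter units; 24 h compound incubation; RNA isolation, RT-PCR, 6-FAM primer extension, HpaI digest; capillary electrophoresis. Gain-of-signal relative to DMSO negative control.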

The source of these data is PubChem BioAssay (EPA / NIEHS).

Each structure is given as a SMILES string. Inconclusive results are not listed. The source made the active and inactive calls. Rule for the calls, unless noted: active = hit-call score of the fitted dose curve at least 0.9, where 1 is the maximum; inconclusive = response in the unintended direction; inactive = score below 0.9.

What is called AC50 is the concentration giving half of the maximal activity seen.

Chain of Oxysterols receptor LXR-alpha (Homo sapiens) (Q13133 whole entry, looked up, the tested form may be a part): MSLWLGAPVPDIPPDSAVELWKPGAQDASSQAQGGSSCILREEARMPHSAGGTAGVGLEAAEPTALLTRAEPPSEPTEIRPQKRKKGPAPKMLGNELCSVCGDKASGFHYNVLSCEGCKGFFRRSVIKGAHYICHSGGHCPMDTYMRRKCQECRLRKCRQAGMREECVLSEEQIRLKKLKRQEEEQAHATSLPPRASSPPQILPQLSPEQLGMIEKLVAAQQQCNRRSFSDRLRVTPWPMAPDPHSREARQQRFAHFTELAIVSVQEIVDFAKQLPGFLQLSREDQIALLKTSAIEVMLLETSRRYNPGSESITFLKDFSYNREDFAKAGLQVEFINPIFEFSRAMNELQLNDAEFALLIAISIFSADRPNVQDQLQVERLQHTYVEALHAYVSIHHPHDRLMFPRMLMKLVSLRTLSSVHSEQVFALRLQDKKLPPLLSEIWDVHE
Chain of Retinoic acid receptor alpha (Homo sapiens) (P10276 whole entry, looked up): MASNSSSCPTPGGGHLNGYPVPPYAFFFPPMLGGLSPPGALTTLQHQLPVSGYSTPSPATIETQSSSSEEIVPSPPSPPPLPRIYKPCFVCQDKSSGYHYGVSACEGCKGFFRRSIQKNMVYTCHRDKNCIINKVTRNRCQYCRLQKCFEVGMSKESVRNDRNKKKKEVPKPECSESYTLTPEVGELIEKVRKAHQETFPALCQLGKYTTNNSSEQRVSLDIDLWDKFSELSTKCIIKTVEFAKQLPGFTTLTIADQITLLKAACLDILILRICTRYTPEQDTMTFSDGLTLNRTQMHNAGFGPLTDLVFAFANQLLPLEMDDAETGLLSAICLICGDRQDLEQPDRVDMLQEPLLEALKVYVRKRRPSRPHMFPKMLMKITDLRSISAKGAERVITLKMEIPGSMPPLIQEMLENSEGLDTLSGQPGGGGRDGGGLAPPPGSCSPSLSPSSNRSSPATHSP
Chain of human RAR-related Orphan Receptor beta (RORb), RORB (gene 6096) (Q92753 whole entry, looked up, the tested form may be a part): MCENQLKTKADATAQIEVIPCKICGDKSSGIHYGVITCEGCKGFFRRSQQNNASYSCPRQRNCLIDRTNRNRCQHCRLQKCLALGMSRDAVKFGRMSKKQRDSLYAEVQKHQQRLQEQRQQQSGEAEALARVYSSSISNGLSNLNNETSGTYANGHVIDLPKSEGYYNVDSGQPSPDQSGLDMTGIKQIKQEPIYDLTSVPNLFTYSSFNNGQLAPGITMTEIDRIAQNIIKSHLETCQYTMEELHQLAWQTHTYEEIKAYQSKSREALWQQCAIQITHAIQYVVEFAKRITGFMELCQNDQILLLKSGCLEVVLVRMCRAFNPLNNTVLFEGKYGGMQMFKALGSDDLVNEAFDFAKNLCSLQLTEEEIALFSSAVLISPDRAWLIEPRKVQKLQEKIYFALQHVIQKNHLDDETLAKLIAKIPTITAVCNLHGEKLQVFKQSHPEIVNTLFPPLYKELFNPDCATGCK
Chain of human Peroxisome Proliferator-activated Receptor delta (PPARd), PPARD (gene 5467) (Q03181 whole entry, looked up, the tested form may be a part): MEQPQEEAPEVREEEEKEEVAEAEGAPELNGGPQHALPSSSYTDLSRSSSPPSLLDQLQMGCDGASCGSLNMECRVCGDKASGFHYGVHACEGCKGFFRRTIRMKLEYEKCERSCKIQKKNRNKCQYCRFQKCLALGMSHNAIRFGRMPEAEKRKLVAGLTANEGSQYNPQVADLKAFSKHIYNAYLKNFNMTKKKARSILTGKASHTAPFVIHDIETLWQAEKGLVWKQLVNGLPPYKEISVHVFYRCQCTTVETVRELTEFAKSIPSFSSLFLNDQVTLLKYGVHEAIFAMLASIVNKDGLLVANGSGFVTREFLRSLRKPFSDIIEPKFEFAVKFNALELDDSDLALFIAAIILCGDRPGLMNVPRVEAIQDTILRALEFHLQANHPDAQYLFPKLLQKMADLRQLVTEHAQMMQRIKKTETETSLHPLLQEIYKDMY
Chain of human Peroxisome Proliferator-activated Receptor alpha (PPARa), PPARA (gene 5465) (Q07869 whole entry, looked up, the tested form may be a part): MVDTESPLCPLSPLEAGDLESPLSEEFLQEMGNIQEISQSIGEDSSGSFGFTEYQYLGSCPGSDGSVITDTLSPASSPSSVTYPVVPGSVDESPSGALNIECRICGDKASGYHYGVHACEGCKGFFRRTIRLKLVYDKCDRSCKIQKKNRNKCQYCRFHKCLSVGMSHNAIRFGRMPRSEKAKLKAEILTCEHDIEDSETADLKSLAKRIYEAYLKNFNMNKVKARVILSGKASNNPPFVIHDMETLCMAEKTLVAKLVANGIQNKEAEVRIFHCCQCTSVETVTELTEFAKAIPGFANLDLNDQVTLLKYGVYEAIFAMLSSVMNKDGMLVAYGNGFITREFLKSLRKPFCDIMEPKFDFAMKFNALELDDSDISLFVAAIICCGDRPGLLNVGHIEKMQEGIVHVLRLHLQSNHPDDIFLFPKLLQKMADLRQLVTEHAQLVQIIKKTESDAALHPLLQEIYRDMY
Chain of Nuclear receptor subfamily 1 group I member 3 (Homo sapiens) (Q14994 whole entry, looked up, the tested form may be a part): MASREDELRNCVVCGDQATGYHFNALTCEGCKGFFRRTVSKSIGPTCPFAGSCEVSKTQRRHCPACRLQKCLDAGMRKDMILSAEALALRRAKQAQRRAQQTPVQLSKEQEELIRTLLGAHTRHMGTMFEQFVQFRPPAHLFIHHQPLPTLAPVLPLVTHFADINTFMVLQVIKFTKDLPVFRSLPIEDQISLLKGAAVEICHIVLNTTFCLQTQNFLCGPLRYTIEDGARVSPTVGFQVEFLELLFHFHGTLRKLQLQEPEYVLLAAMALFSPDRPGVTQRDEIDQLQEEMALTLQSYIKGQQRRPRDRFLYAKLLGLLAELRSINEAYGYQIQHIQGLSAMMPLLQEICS

For `Nc1cc(Cl)cc(Cl)c1`, the result in experiment [1], in experiment [2], in experiment [3], in experiment [4], in [5] and in experiment [6] was inactive. In addition, the molecule was called inactive in experiment [7], in experiment [8], in experiment [9] and in experiment [10].

On to `O=[N+]([O-])c1cc([N+](=O)[O-])c2ccccc2c1`, for which the call in [1], in [11], in experiment [12], in experiment [5], in [6] and in [9] was inactive. Also, the call in experiment [10] was inactive.

Take `ClCCCCCCCl`: the molecule was classed as inactive in experiment [1], in experiment [12], in experiment [5], in experiment [6], in experiment [13] and in experiment [14]. Also, the outcome in experiment [9] and in [15] was inactive.

For `O=S(=O)(c1ccccc1)c1ccccc1`, the molecule was classed as inactive in experiment [1], in experiment [2], in [3], in experiment [4], in experiment [12] and in [16]. The molecule was classed as inactive in experiment [9], in experiment [17] and in experiment [18]. The AC50 in experiment [8] was 10.3 µM (active).

In the case of `O=C(CCl)c1ccccc1`, the result in experiment [1], in experiment [4], in [11], in experiment [12], in experiment [5] and in experiment [6] was inactive. Also, the outcome in experiment [19], in experiment [8], in [13], in [15], in [10] and in [17] was inactive. In addition, in experiment [18], the result was inactive. Besides, the AC50 in experiment [7] was 50.2 µM (active); in experiment [14], 62 µM (active).

With `CC(C)[C@@H](C(=O)O[C@@H](C#N)c1cccc(Oc2ccccc2)c1)c1ccc(Cl)cc1`, the molecule was called inactive in experiment [3], in experiment [20], in experiment [5], in experiment [6], in [19] and in experiment [17]. Further, the outcome in [18] was inactive. Further, the AC50 in experiment [8] was 0.752 µM (active).
